Our source for the binding signal values is publication PMC12864922, “TDP-43 directly inhibits mRNA accumulation in neurites through modulation of mRNA stability”.

To fix the notation:
B1: ENSMUSG00000043670.63|Diras1 (ssRNA)
RNA: GGGAGUUCUACAGUCCGACGAUCGCUUCGAUAUCCGCAUGCUAAGACCUCUCCCUCUAUAUCUCUUUGCUCCCCCACCCCCAUUCUAUCUGCACCCCACAACCACACACUGGAGGUUUGAUCCCUGUGGAUCUGAAAACAGGGACCUGGCUAAGGAACUGCUCAUCCCAGUCAGGCCCAGAGAGGUUACCUUGCCUCUCCAUCUCUGUCCCUGUGUGCCCAGCCAUGCCCACUGUCCCUGUCCCUCACAUUCUAUCACUGUGACCUCUGGGGAGUGCCCAUUGACCUCAUCUUCCUUCACUAACUCUUGCGGUCGCACUAGUGUGGAAUUCUCGGGUGUCAAGG
B2: ENSMUSG00000058297.300|Spock2 (ssRNA)
RNA: GGGAGUUCUACAGUCCGACGAUCGCUUCGAUAUCCGCAUGCUAAGGGCCACCCUGAUGCCCAGGAAGAGUGAGGGCAGCCCCCUGUGUGGUGGAAGAGGCUGGGCAGCUAGCUACUGGGGACCUUGUGCUGAGGCUUCCAGGACAAAGCCCCAGUCUGGCUCUCCCCCAGCCUCUCAGGGGCACUGGCUGGUCACAUCCACUGAGUAUUGAUCGGUUGGACUUUAGGGAAGAGCCUCCUCCUUCCCAUUCCUUUCUGCCACCCUGGAAUGGCCACCUUAAUCGUCAUCUCCUCGGGGGGAAUACUCUUGCGGUCGCACUAGUGUGGAAUUCUCGGGUGUCAAGG
B3: ENSMUSG00000031028.551|Tub (ssRNA)
RNA: GGGAGUUCUACAGUCCGACGAUCGCUUCGAUAUCCGCAUGCUACCUGGUUUCCCUUCUCAGCAGUCCUGGCCUCCCCUUCUCUGUAUUCCUUGCCCCAGCUACGAUAUCCUCAUGGGAUUUCAGGAUGCCAGGUGCCAUCAAAGCAUGCUUUUUUGUGGUGCCUAGCACUGUGACUGGGGCCCAACUGCCCUGCAGAGUUGGGACCUUGCACUGCCCUAGACCCUGGCUUUAGAUCUGCUUCAGUCUCCAGAACAGGCUAUGGGAUAGAUUUUUCUUUCAGUUUAUGGCCACCUGCCCAAAUUCUCUUGCGGUCGCACUAGUGUGGAAUUCUCGGGUGUCAAGG
B4: ENSMUSG00000028439.8|Fam219a|14:18;220:226 (ssRNA)
RNA: GGGAGUUCUACAGUCCGACGAUCGCUUCGAUAUCCGCAUGCUAAACCCCACCUGCAACACAUGUCAGGCCACUUCCUCCACCGCCUGCCACAUUCAGUAGUGGGCGGGGUCGCCGCGGUGCACGGGGCGCUGACCUGGGCCCGGUGGGAUGCAGCAGGAGAGACCCCUACCCUGCUGGUCCACUGGUCCCCAGCCCCGCGCCUCUUAGAGCCGCCAACCUCGUAACAGUCAUUGCUUCCUCCUAUGGUAGGACGUGUACCUCACACACAUCAAGGAGCCGGAGAAACCAAAACCGGGUCUGUCCUCUUGCGGUCGCACUAGUGUGGAAUUCUCGGGUGUCAAGG
B5: ENSMUSG00000034801.23|Sos2 (ssRNA)
RNA: GGGAGUUCUACAGUCCGACGAUCGCUUCGAUAUCCGCAUGCUAGAUUCCACGCAGCUGUCACUUGCUCAGCUCCAGUCACAGCAGCCUUGCUCAUCUUCCAGCUCCUCCUGUCCCACCAAGGCAGAAUUCAAGCCCUCUCUUACCAAAGCUGCCACCAAAGACUUACAAACGGGAGCUUUCCCACCCGCCACUGUAUAGACUGCCUCUGCUGGAAAAUGCAGAAACUCCUCAAUGACCUUGGCCAUAUGUAGUCAUUGACACUGGAAUAGUAUUUGUAAAGGUUUUUAAUUUAUUCAAAAAGACUCUUGCGGUCGCACUAGUGUGGAAUUCUCGGGUGUCAAGG
B6: ENSMUSG00000028439.144|Fam219a (ssRNA)
RNA: GGGAGUUCUACAGUCCGACGAUCGCUUCGAUAUCCGCAUGCUACCCAGUCUUCUGUCUAUUGGUUCCAGGCUGGAAGCAAGAGAUAAGGCUGGCCUCCUGUGCCCCAUUGCCAUUUCACCCUAGCUCAAAGUCCAGGAGCCAGGCUUCCAGAAAGGCUCUUCAAGAGCAAGCUUAAGGAAAUACAGUGAGCCAAGUGGCUGUAUGAUAUGGUAUGGUAUGGUAUGGUAUGGUAUGGUAUGGUAUGCACAUGUGUGUGCAUGUGUGUGUGCCUGUGUGUGUGCGUGUGCGUGUGUGUAUGUGUGCUCUUGCGGUCGCACUAGUGUGGAAUUCUCGGGUGUCAAGG
B7: ENSMUSG00000028439.146|Fam219a (ssRNA)
RNA: GGGAGUUCUACAGUCCGACGAUCGCUUCGAUAUCCGCAUGCUAUCUAUUGGUUCCAGGCUGGAAGCAAGAGAUAAGGCUGGCCUCCUGUGCCCCAUUGCCAUUUCACCCUAGCUCAAAGUCCAGGAGCCAGGCUUCCAGAAAGGCUCUUCAAGAGCAAGCUUAAGGAAAUACAGUGAGCCAAGUGGCUGUAUGAUAUGGUAUGGUAUGGUAUGGUAUGGUAUGGUAUGGUAUGCACAUGUGUGUGCAUGUGUGUGUGCCUGUGUGUGUGCGUGUGCGUGUGUGUAUGUGUGUGCGUGUGUGUGCUCUUGCGGUCGCACUAGUGUGGAAUUCUCGGGUGUCAAGG
B8: ENSMUSG00000028439.139|Fam219a (ssRNA)
RNA: GGGAGUUCUACAGUCCGACGAUCGCUUCGAUAUCCGCAUGCUAUCUGCCUCAUCCCCACACCGCCCUGCCACCCCCAGUCUUCUGUCUAUUGGUUCCAGGCUGGAAGCAAGAGAUAAGGCUGGCCUCCUGUGCCCCAUUGCCAUUUCACCCUAGCUCAAAGUCCAGGAGCCAGGCUUCCAGAAAGGCUCUUCAAGAGCAAGCUUAAGGAAAUACAGUGAGCCAAGUGGCUGUAUGAUAUGGUAUGGUAUGGUAUGGUAUGGUAUGGUAUGGUAUGCACAUGUGUGUGCAUGUGUGUGUGCCUGCUCUUGCGGUCGCACUAGUGUGGAAUUCUCGGGUGUCAAGG
B9: ENSMUSG00000028439.142|Fam219a (ssRNA)
RNA: GGGAGUUCUACAGUCCGACGAUCGCUUCGAUAUCCGCAUGCUACGCCCUGCCACCCCCAGUCUUCUGUCUAUUGGUUCCAGGCUGGAAGCAAGAGAUAAGGCUGGCCUCCUGUGCCCCAUUGCCAUUUCACCCUAGCUCAAAGUCCAGGAGCCAGGCUUCCAGAAAGGCUCUUCAAGAGCAAGCUUAAGGAAAUACAGUGAGCCAAGUGGCUGUAUGAUAUGGUAUGGUAUGGUAUGGUAUGGUAUGGUAUGGUAUGCACAUGUGUGUGCAUGUGUGUGUGCCUGUGUGUGUGCGUGUGCGUGCUCUUGCGGUCGCACUAGUGUGGAAUUCUCGGGUGUCAAGG
B10: ENSMUSG00000028439.145|Fam219a (ssRNA)
RNA: GGGAGUUCUACAGUCCGACGAUCGCUUCGAUAUCCGCAUGCUACUUCUGUCUAUUGGUUCCAGGCUGGAAGCAAGAGAUAAGGCUGGCCUCCUGUGCCCCAUUGCCAUUUCACCCUAGCUCAAAGUCCAGGAGCCAGGCUUCCAGAAAGGCUCUUCAAGAGCAAGCUUAAGGAAAUACAGUGAGCCAAGUGGCUGUAUGAUAUGGUAUGGUAUGGUAUGGUAUGGUAUGGUAUGGUAUGCACAUGUGUGUGCAUGUGUGUGUGCCUGUGUGUGUGCGUGUGCGUGUGUGUAUGUGUGUGCGUGCUCUUGCGGUCGCACUAGUGUGGAAUUCUCGGGUGUCAAGG
B11: ENSMUSG00000028439.143|Fam219a (ssRNA)
RNA: GGGAGUUCUACAGUCCGACGAUCGCUUCGAUAUCCGCAUGCUAGCCACCCCCAGUCUUCUGUCUAUUGGUUCCAGGCUGGAAGCAAGAGAUAAGGCUGGCCUCCUGUGCCCCAUUGCCAUUUCACCCUAGCUCAAAGUCCAGGAGCCAGGCUUCCAGAAAGGCUCUUCAAGAGCAAGCUUAAGGAAAUACAGUGAGCCAAGUGGCUGUAUGAUAUGGUAUGGUAUGGUAUGGUAUGGUAUGGUAUGGUAUGCACAUGUGUGUGCAUGUGUGUGUGCCUGUGUGUGUGCGUGUGCGUGUGUGUACUCUUGCGGUCGCACUAGUGUGGAAUUCUCGGGUGUCAAGG
B12: ENSMUSG00000004113.108|Cacna1b|97:101;113:118;234:238 (ssRNA)
RNA: GGGAGUUCUACAGUCCGACGAUCGCUUCGAUAUCCGCAUGCUAGGACCCAGCAAAUCCAAAUCCUAUGUCAUGGCCUCCAGCAUCCAGGGUGGGUCCUUGGGACUUUUCUUAGGAGGGACUUUCUGAGCCUCGUGGAGACACACGUUUGUCCAAAACACACGCAUGGGAGAUAGGGUACCCCUGAAAGCAAGGAAAGGAGCCCAGCUGUGGCCUGGUAGCACCUGCCGGCACCAGUGAUCUCACGUCUCUUGUGGUCUUGGAGUCAAAUAGCACAUCAUACUAGAGAUGCGCUCAAGGGCCUGCUCUUGCGGUCGCACUAGUGUGGAAUUCUCGGGUGUCAAGG
B13: ENSMUSG00000042529.323|Kcnj12 (ssRNA)
RNA: GGGAGUUCUACAGUCCGACGAUCGCUUCGAUAUCCGCAUGCUAGAUGCUGUAUUUUCAAAUUCUCCUGCCCUCUUUUCCCCUUUUUCCCUGUAUUUAUUUAUUGCUUGUGCUAAAGACCAAACUAGCCGCCCCCUUUAGUGCACCCAAUGGAGGAAGCCACUGAGGGGGGAGCCGUGUGCCUGUGCCAGGCAGGAAAGCUUGGCCCCUGGGAAGUGUGUGAGAAGGAAAACCAGGGUGUGUGUGCACGCAUGUGCAGACGUGCUCACACGAUCGUCUCCCUGUGUGGGAAACUUGGUAUGCAGCUCUUGCGGUCGCACUAGUGUGGAAUUCUCGGGUGUCAAGG

Whole data set: some 9,900 sequences, median “r (bound/input frequency ratio)” near 0.7, cut for the highest 2% near 6.5. For the sample, the highest values were picked, then their nearest neighbours and some sequences at random.

Chain of TDP-43 (Q13148 whole entry): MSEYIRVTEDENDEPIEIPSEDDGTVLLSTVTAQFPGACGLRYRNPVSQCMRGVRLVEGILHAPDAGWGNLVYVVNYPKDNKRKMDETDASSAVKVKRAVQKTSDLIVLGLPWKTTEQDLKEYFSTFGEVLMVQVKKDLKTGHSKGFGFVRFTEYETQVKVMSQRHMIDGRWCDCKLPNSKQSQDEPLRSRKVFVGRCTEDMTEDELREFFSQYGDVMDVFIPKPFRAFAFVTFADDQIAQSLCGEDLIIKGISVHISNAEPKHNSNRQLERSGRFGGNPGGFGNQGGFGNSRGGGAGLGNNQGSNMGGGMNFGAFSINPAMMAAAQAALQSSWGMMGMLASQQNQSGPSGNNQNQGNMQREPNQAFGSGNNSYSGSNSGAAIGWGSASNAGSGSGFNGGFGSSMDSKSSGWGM

This test concerns the target TDP-43 (Homo sapiens, UniProt Q13148 1-414). The experiment in a line: RNA Bind-n-Seq with designed 260-mer pool; 25 mM Tris-HCl, 150 mM KCl, 3 mM MgCl2, BSA (printed 500 mg/mL), 20 units/mL SUPERase IN; pH not stated; 500 nM RNA pool, 1 h, 4 C; TDP-43 5, 50, 500 nM; high values mean tight binding. The settings on record: protein: recombinant; tags: SBP (GST cleaved off with PreScission; pGEX-GST-SBP). The essentials:
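Duplicate measurements used two independent batches of recombinant SBP-tagged TDP-43, which was captured on streptavidin beads at 5, 50 or 500 nM. The beads were incubated with 500 nM of an in vitro-transcribed 260-nt 3′ UTR oligo pool for 1 h at 4 °C in 25 mM Tris-HCl, 150 mM KCl, 3 mM MgCl2, BSA and SUPERase IN. After washing, biotin elution, reverse transcription, PCR amplification and sequencing, binding was expressed as R: each oligo's normalized read abundance in the bound sample over its abundance in input.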
Take B1: the binding signal was 2.02 R (bound/input frequency ratio).
Then B2, with 0.798 R (bound/input frequency ratio); and B3, with 0.798 R (bound/input frequency ratio).
Take B4: the binding signal was 0.367 R (bound/input frequency ratio).
Then B5, with 0.462 R (bound/input frequency ratio).
Then B6, with 6.06 R (bound/input frequency ratio); and B7, with 7.87 R (bound/input frequency ratio).
Then B8, with 2.12 R (bound/input frequency ratio).
As for B9, the binding signal was 4.5 R (bound/input frequency ratio).
Then B10, with 8.23 R (bound/input frequency ratio).
Then B11, with 5.96 R (bound/input frequency ratio); and B12, with 0.293 R (bound/input frequency ratio); and B13, with 2.13 R (bound/input frequency ratio).
